From PubChem BioAssay (NCATS) come the findings set out here.

Assay [1] is described as follows: qHTS for Inhibitors of Plasmodium falciparum (7G8) proliferation (AID 504316). Further: nearly all actives have a fitted effect of over 65% in size. Further: potency means the concentration at half of the fitted maximal effect. An outline of the steps:
(§1)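 Erythrocytes infected with P. falciparum line (0.3% parasitemia, 2.5% hematocrit final) incubated with compounds 72 h at 37 °C, 5% CO2; SYBR Green lysis buffer added, fluorescence read next day. Normalized to 0.29 uM artemisinin and DMSO.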

Assay [2] in a line: qHTS for Inhibitors of Plasmodium falciparum (CP250) proliferation (AID 504320). In a few lines:
as §1
For orientation: qHTS replaces the single test concentration by a dilution series.

Assay [3] deals with Atrial natriuretic peptide receptor 1 (Homo sapiens) (UniProt P16066). Kind of assay: Natriuretic polypeptide receptor (hNpr1) antagonism - Pilot CMLD screen (AID 1347052; calls by dose curve;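 further: HEK293 cells with hNpr1 stimulated by hNppA peptide at 0.1 nM; cGMP level read as GloSensor luciferase luminescence after agonist stimulation; series mostly up to about 9.2 µM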).

Inconclusive results are not listed. The source made the active and inactive calls. Unless noted, the call rests on the fitted dose curve; in most records, active means well fitted curve in the direction sought with a large enough effect; inconclusive means small, poorly fitted or top-dose-only effect, or another doubt; inactive means no such curve, though single readings can be large; an effect the other way counts as inactive or inconclusive.

Chain of Atrial natriuretic peptide receptor 1 (Homo sapiens) (P16066 whole entry, looked up): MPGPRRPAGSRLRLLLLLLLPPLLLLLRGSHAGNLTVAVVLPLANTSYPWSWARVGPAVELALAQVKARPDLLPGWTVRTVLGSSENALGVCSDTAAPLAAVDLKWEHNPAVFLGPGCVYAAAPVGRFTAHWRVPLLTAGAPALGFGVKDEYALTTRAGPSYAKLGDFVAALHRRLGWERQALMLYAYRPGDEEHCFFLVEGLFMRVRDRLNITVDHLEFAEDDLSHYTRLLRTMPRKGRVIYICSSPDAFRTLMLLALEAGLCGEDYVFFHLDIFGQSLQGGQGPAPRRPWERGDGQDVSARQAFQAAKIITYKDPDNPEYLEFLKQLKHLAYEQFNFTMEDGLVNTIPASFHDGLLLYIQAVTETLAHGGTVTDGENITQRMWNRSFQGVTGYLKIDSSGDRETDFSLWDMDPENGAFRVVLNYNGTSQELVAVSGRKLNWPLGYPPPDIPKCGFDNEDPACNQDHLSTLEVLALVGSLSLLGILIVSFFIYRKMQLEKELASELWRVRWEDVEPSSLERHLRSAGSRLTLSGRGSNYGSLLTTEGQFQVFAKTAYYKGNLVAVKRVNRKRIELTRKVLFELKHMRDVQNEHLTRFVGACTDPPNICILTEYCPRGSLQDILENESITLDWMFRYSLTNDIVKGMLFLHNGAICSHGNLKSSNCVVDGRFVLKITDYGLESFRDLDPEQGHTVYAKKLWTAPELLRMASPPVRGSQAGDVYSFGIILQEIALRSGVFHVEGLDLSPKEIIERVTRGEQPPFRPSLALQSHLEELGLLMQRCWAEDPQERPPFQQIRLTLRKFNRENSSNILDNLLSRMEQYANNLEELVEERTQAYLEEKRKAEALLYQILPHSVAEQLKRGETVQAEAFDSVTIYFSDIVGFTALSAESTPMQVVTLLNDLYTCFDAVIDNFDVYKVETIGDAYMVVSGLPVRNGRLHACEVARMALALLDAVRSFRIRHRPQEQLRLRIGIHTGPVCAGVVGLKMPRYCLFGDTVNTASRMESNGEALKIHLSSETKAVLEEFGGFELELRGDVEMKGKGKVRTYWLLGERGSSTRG

Regarding `C[C@H]1CC[C@H]2C(=O)N(Cc3ccc(Cl)cc3)C[C@@H](O)CN2[C@H]1c1ccc(Br)cc1`, the Potency in assay [1] was 1690 nM (active). The Potency entry in assay [2] and in assay [3] was “inactive” each time.
As for `CC(C)=CCN1C(=O)[C@@]2(CC(C)=CC[C@@H](COc3ccccc3)O2)c2ccccc21`, in assay [1], the Potency is 2690 nM (active). Besides, the Potency entry in assay [2] and in assay [3] was “inactive” each time.
`O=P1(O)Oc2c(-c3ccccc3)cc3ccccc3c2-c2c(c(-c3ccccc3)cc3ccccc23)O1`: the Potency result in assay [1], in assay [2] and in assay [3] was “inactive” throughout.
